Measured values from PubChem BioAssay (NCATS).
Results filed as inconclusive are left out. The source made the active and inactive calls. Unless noted, calls come from the whole dose curve; as a rule, active = well fitted curve in the direction sought with a large enough effect; inconclusive = small, poorly fitted or top-dose-only effect, or another doubt; inactive = no such curve, though single readings can be large; an effect the other way counts as inactive or inconclusive.

Legend:
[1] = molecular target: Lysosomal acid glucosylceramidase (Homo sapiens) (UniProt P04062); assay: Glucocerebrosidase-p2 (AID 348; in the data active = potency below about 10 µM; note: potency is the fitted concentration of half-maximal effect); conditions: purified GBA, blue fluorogenic substrate, 40 min
Chain of Lysosomal acid glucosylceramidase (Homo sapiens) (P04062 whole entry, looked up): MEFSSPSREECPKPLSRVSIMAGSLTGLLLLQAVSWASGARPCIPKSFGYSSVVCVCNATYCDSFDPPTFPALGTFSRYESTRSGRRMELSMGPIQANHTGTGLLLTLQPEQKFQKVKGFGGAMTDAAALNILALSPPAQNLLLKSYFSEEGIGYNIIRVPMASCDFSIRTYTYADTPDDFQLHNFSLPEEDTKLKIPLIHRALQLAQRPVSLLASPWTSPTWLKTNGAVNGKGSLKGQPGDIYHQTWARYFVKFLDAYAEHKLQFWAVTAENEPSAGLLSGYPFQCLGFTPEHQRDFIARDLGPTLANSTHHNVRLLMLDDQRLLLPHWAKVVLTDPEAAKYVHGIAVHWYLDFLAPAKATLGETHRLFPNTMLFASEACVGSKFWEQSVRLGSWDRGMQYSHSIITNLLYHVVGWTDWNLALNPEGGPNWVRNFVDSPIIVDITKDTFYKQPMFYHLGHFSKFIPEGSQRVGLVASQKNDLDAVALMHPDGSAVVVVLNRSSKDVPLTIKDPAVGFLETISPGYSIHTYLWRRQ
In short: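 Normal human glucocerebrosidase (0.2 nM) with blue fluorogenic substrate (80 uM final) in citrate/phosphate pH 5.9 with 10mM sodium taurocholate, 0.01% tween-20; 40 min RT, NaOH/glycine stop; fluorescence Ex 365/Em 440; AC50 from a titration from 0.6 nM upwards.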

[2] = AP1 Signaling Pathway (AID 357; active = well fitted curve in either direction with a large enough effect, not every such curve was filed as active;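 note: ME-180 reporter cells stimulated with EGF at its EC50 level; % is set by controls: 0 for no effect and ±100 for the full control effect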); conditions: ME-180 AP-1-bla reporter, EGF-induced, beta-lactamase ratio, 5 h; at 7.69 µM (top of the series) unless noted
In short: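 In this screen, ME-180 cells in Opti-MEM with 0.5% dialyzed FBS received EC50 EGF and compound titrations for 5 h. AP-1 reporter beta-lactamase was detected via CCF4 ratio, giving AC50 for positive and negative modulators.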

[3] = molecular target: Cytochrome P450 1A2 (Homo sapiens) (UniProt P05177); assay: p450-cyp1a2 (AID 410; calls by dose curve; note: potency is the fitted concentration of half-maximal effect;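 for activity change, negative = inhibition: -100% = full effect of reference inhibitor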); conditions: recombinant CYP1A2, luciferin-ME demethylation, luminescence; series mostly up to 57 µM
Chain of Cytochrome P450 1A2 (Homo sapiens) (P05177 whole entry, looked up): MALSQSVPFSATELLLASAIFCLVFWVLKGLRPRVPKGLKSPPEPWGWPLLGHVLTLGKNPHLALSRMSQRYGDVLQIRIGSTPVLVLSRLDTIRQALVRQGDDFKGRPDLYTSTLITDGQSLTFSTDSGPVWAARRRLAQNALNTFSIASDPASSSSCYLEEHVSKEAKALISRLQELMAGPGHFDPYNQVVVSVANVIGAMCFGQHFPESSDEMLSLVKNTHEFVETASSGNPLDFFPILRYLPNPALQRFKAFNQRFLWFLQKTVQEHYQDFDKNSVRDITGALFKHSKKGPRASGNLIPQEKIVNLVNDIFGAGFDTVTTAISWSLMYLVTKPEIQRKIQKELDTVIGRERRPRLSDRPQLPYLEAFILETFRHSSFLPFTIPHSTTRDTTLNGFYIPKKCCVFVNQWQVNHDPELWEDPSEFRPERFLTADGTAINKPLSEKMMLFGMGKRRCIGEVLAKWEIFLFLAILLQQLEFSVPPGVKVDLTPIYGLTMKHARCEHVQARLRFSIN
In short: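 Read-out is luminescence from luciferin produced by CYP1A2 demethylation of Luciferin-ME (100uM, at Km). Detection reagent stopped the 60 min NADPH-dependent reaction; signals were normalized to 57 uM furafylline.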

[4] = NFAT Signaling Pathway (AID 444; active = well fitted curve in either direction with a large enough effect, not every such curve was filed as active;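 note: carbachol stimulus at about its EC50 of 1 µM final; % is set by controls: 0 for no effect and ±100 for the full control effect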); conditions: Jurkat NFAT-bla M1, carbachol, beta-lactamase ratio, 5 h; at 7.69 µM (top of the series) unless noted
In short: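 Read-out: CCF4 FRET ratio (460 nm/530 nm) after 1 h RT dye loading, used for %activity and AC50 from titration series. Cells: Jurkat NFAT-β-lactamase/M1 line, treated with compound plus 1 uM carbachol for 5 h, 37 °C.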

[5] = Stat Signaling Pathway (AID 446; active = well fitted curve in either direction with a large enough effect, not every such curve was filed as active;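 note: ME-180 cervical cancer cells given 40 pM IL-6 alongside compound; SIE-controlled beta-lactamase reporter measured as 460/530 nm FRET emission ratio; % is set by controls: 0 for no effect and ±100 for the full control effect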); conditions: ME-180 (cervical carcinoma) SIE beta-lactamase reporter, IL-6 stimulated, 5 h; at 7.69 µM (top of the series) unless noted
In short: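 Emission at 460 and 530 nm (excitation 405 nm) reports SIE-controlled beta-lactamase in ME-180 cells. Cells received compound with 40 pM IL-6 for 5 hrs at 37 C; data scaled between 300 pM IL-6 and 125 nM JAK-inhibitor controls.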

[6] = molecular target: Glucocorticoid receptor (Homo sapiens) (UniProt P04150); assay: GR-GFP Redistribution (AID 450;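 active = compounds whose dose series gives a full or clear partial fitted curve of increased nuclear translocation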; note: potency is the fitted concentration of half-maximal effect); conditions: U2OS GR-GFP nuclear translocation, laser cytometry, 2 h
Chain of Glucocorticoid receptor (Homo sapiens) (P04150 whole entry, looked up, the tested form may be a part): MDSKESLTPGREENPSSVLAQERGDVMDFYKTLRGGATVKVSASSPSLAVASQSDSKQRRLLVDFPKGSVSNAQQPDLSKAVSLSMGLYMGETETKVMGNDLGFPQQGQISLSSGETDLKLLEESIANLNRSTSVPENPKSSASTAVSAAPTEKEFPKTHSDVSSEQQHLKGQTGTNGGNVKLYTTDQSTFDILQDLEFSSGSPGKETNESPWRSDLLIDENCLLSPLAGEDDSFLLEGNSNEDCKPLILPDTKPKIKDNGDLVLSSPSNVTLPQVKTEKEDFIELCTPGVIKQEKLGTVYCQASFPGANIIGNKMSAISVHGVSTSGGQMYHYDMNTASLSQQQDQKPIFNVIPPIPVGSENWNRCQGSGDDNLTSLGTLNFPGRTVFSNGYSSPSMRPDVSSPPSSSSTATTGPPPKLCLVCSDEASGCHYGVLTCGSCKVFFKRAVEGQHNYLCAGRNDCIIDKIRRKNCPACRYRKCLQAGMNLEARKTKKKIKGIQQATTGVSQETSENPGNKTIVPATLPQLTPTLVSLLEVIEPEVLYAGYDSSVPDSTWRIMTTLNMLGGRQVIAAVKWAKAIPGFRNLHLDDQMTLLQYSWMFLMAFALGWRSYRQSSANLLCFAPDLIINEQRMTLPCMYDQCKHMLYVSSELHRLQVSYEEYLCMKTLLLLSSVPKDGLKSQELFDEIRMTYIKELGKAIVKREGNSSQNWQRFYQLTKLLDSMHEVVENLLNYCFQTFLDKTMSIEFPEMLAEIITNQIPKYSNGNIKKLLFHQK

[7] = molecular target: Glucocorticoid receptor (Homo sapiens) (UniProt P04150); assay: GR-EFC Redistribution (AID 451; calls by dose curve; note: potency is the fitted concentration of half-maximal effect); conditions: CHO-K1 GR-EFC translocation, beta-gal luminescence, 2 h
In short: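 Translocation of GR-ED fusion to nuclear EA restores b-gal, read by luminescence after 1 h room-temperature detection. Engineered CHO-K1 biosensor cells, 1,000/well, exposed 2 h at 37 C to titrations up to 46 uM final.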

[8] = molecular target: Mitogen-activated protein kinase 10 (Mus musculus) (UniProt Q61831); assay: JNK3 AlphaScreen Assay (AID 530; active = well fitted curve in either direction with a large enough effect, not every such curve was filed as active;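 note: kinase came from lysate of stimulated human HepG2 cells; signal reports phosphorylation of biotinylated GST-cJun 1-79 at Ser73 with 10 µM ATP; % is set by controls: 0 for no effect and ±100 for the full control effect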); conditions: JNK3 lysate, c-Jun phosphorylation; series mostly up to 57.1 µM
In short: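 Kinase buffer: 20 mM Tris-HCl pH 7.6, 10 mM MgCl2, 1 mM DTT, 0.1 mM Na3VO4, 0.01% Tween-20; ATP 10 uM. Substrate biotin-GST-cJun(1-79), enzyme from activated HepG2 lysates. Detection by Ser73 phospho-antibody AlphaScreen.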

[9] = molecular target: 3',5'-cyclic-AMP phosphodiesterase 4B (Homo sapiens) (UniProt Q07343); assay: qHTS Assay for Inhibitors of PDE-IV (AID 607; active = well fitted activation curve with a large enough effect in the main read-out, with a control signal flat, not every such curve was filed as active; note: % of control where 0% means no effect); conditions: HEK293 ACTOne CNG channel cells, membrane potential fluorescence; series mostly up to 22.9 µM
Chain of 3',5'-cyclic-AMP phosphodiesterase 4B (Homo sapiens) (Q07343 whole entry, looked up): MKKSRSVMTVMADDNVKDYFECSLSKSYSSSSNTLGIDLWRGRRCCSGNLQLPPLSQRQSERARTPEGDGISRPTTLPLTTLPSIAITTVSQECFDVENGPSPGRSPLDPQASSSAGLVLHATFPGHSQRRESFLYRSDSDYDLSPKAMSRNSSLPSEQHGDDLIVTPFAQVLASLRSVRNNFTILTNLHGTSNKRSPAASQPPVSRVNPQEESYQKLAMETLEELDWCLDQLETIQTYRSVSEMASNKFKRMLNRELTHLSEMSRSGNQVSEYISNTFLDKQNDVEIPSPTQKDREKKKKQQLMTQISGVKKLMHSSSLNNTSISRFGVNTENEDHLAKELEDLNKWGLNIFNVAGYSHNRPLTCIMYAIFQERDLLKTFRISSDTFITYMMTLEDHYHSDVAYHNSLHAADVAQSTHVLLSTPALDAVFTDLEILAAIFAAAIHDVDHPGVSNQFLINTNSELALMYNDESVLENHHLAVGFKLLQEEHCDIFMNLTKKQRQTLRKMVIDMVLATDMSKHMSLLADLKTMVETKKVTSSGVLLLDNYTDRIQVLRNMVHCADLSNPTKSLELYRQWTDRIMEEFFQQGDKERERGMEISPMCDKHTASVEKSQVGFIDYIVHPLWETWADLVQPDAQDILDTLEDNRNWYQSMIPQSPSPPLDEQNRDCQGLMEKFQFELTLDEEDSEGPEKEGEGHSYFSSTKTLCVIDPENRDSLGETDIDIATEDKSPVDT
In short: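 The readout is membrane depolarisation from a cAMP-sensing CNG channel, detected with a potential dye at ex 535/em 590. Cells were HEK293-derived (endogenous PDE-IV) at 1000 cells/well, titrated up to 22.9 uM final.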

[10] = molecular target: Cytochrome P450 3A4 (Homo sapiens) (UniProt P08684); assay: qHTS Assay for Activators of Cytochrome P450 3A4 (AID 885); conditions: recombinant CYP3A4, Luciferin-PPXE luminescence, 60 min; series mostly up to 57.1 µM; note: nearly all actives have a fitted effect of over 65% in size; note: potency is the fitted concentration of half-maximal effect
Chain of Cytochrome P450 3A4 (Homo sapiens) (P08684 whole entry, looked up): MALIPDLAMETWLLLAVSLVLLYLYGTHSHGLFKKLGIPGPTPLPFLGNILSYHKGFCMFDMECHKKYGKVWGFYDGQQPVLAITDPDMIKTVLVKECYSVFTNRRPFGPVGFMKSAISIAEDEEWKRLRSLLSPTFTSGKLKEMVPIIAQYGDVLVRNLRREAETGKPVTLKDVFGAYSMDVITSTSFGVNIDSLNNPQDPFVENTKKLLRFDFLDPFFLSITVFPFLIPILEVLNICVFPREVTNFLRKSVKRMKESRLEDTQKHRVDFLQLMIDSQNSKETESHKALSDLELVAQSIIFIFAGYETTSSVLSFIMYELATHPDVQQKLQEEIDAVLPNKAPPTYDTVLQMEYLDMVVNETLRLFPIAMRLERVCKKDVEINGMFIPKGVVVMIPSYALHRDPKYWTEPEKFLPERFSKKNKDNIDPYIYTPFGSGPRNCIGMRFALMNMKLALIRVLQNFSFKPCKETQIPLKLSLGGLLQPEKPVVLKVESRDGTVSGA
In short: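 Activators are scored by enhanced luminescence from CYP3A4 conversion of luciferin-PPXE (25uM, equal to KM) to luciferin, after 60 min at RT with an NADPH-regenerating system.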

[11] = qHTS Assay for Lipid Storage Modulators (AID 1519; calls by dose curve); conditions: Drosophila S3 cells, BODIPY lipid droplet/cell ratio, laser cytometry, cells loaded with oleic acid; for activity change, negative = inhibition: at 57.5 µM (top of the series)
In short: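 Cells seeded at 5,000 per well were treated with compounds over a concentration series and loaded with oleic acid (400 uM, as added). Lipid droplet fluorescence (488 nm excitation, 500-530 nm channel) was read by laser-scanning cytometry and normalized to 20 uM Triacsin C.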

[12] = molecular target: Dual specificity protein kinase CLK4 (Homo sapiens) (UniProt Q9HAZ1); assay: qHTS Assay for Inhibitors of CDC-like Kinase 4 (Kinase-Glo Assay) (AID 1770); conditions: recombinant Clk4, Kinase-Glo ATP depletion luminescence; series mostly up to 66.7 µM; note: nearly all actives have a fitted effect of over 65% in size; note: potency is the fitted concentration of half-maximal effect
Chain of Dual specificity protein kinase CLK4 (Homo sapiens) (Q9HAZ1 whole entry, looked up): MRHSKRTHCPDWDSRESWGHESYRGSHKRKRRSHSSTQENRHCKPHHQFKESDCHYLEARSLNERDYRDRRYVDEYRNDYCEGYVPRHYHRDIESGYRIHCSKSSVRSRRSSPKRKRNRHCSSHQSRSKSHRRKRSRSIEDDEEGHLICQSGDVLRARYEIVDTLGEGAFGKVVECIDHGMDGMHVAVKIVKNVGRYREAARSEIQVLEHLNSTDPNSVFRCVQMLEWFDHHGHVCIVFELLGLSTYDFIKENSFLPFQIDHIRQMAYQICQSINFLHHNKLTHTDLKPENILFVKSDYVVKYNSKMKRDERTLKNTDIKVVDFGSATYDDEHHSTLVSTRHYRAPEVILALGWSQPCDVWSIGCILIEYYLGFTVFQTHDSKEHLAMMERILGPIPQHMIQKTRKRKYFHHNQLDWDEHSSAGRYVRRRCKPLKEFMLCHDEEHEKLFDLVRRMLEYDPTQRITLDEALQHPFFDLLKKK
In short: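 Clk4 25 nM, RS peptide 100 uM, ATP 1 uM, pH 7.5 Tris, 10 mM MgCl2, 2.5 mM DTT; 4.5 h RT; ATP depletion read by Kinase-Glo luminescence.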

[13] = molecular target: Dual specificity protein kinase CLK4 (Homo sapiens) (UniProt Q9HAZ1); assay: qHTS Assay for Inhibitors of CDC-like Kinase 4 (ADP-Glo Assay) (AID 1771); conditions: recombinant CLK4, ADP-Glo luminescence; series mostly up to 80 µM; note: nearly all actives have a fitted effect of over 70% in size; note: potency is the fitted concentration of half-maximal effect
In short: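 In this ADP-Glo format, 1 uM ATP and 100 uM RS peptide served as substrates for 25 nM Clk4 in Mg2+/EGTA/DTT/Triton buffer; reactions ran 1 hr at room temperature before luminescent ADP quantification.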

[14] = molecular target: Dual specificity protein kinase CLK4 (Homo sapiens) (UniProt Q9HAZ1); assay: qHTS Assay for Inhibitors of CDC-like Kinase 4 (ADP-FP Assay) (AID 1795); conditions: Transcreener ADP fluorescence polarization; series mostly up to 50 µM; note: nearly all actives have a fitted effect of over 60% in size; note: potency is the fitted concentration of half-maximal effect
In short: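 Kinase activity was followed as ADP output, converted from fluorescence polarization with a calibration curve. Reactions ran one hour at low ATP (1 uM) with RS peptide substrate.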

[15] = molecular target: Ubiquitin carboxyl-terminal hydrolase 1 (Homo sapiens) (UniProt O94782); assay: Inhibitors of USP1/UAF1: Pilot qHTS (AID 504865); conditions: purified USP1/UAF1, Ub-rhodamine cleavage fluorescence; series mostly up to 54.9 µM;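 note: rhodamine fluorescence freed from ubiquitin-rhodamine substrate followed over time; top concentration of the series differs between compounds; % is set by controls: 0 for no effect and ±100 for the full control effect; nearly all actives have a fitted effect of over 35% in size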
Chain of Ubiquitin carboxyl-terminal hydrolase 1 (Homo sapiens) (O94782 whole entry, looked up): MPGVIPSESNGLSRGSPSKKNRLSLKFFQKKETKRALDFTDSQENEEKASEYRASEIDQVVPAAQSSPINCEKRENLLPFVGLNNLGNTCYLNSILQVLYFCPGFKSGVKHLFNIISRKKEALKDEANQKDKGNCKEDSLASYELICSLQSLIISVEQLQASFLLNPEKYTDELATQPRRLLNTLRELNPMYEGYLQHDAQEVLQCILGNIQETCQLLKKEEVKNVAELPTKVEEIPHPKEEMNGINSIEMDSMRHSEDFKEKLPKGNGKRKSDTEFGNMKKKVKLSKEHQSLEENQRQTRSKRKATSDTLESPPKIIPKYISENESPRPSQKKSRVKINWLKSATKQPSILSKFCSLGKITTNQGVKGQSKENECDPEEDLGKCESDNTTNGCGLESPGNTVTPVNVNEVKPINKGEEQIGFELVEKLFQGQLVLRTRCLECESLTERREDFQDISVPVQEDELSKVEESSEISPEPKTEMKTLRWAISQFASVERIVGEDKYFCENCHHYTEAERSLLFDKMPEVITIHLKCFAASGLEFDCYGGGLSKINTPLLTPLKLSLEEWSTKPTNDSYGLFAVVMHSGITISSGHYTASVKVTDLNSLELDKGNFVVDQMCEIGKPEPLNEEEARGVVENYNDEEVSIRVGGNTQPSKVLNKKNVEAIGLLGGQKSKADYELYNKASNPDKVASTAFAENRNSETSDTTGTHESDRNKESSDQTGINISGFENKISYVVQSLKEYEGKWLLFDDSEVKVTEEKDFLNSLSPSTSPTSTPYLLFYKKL
In short: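 Enzyme-free wells gave the negative control, while test wells held 1nM USP1/UAF1 preincubated with compound for 15 min at room temperature. Ub-Rho at 150nM final started the reaction, and fluorescence at 480/540 nm was recorded kinetically.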

[16] = Primary qHTS for small molecule stabilizers of the endoplasmic reticulum resident proteome: Secreted ER Calcium Modulated Protein (SERCaMP) assay (AID 1508630); conditions: SH-SY5Y GLuc-SERCaMP (Gaussia luciferase released on ER calcium loss) secretion, thapsigargin, luminescence; series mostly up to 38.4 µM; note: % is set by controls: 0 for no effect and ±100 for the full control effect
In short: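 The SH-SY5Y reporter protocol was run at 3 concentrations up to 38.3 uM (primary) or 11 concentrations (follow-up): 16 h compound, 100 nM thapsigargin for 4 h, then extracellular luciferase luminescence.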

[17] = measured here: cell count channel max response
[18] = measured here: lipid channel max response

Row | Structure (SMILES) | Potency [1] | activity change, negative = inhibition [2] | Potency [3] | activity change, negative = inhibition [4] | activity, negative = inhibition [5] | Potency [6] | Potency [7] | outcome [8] | Potency [9] | Potency [10] | activity change, negative = inhibition [11] | max response [11, 17] [%] | max response [11, 18] [%] | Potency [12] | Potency [13] | Potency [14] | Potency [15] | Potency [16]
1 | CNc1ccnc(-c2ccccc2OC)n1 | > 11.4 µM (inactive) | 4.71% (inactive) | 5.01 µM (active) | 8.86% (inactive) | 16.8% (inactive) | > 46 µM (inactive) | > 46 µM (inactive) | inactive | inactive | inactive | 6.44% (inactive) | 21.3 | 26.2 | inactive | inactive | inactive | inactive | inactive
2 | Cc1noc(C)c1-c1cncnc1NCc1ccccc1 | > 11.4 µM (inactive) | -6.64% (inactive) | 25.1 µM (active) | 0.549% (inactive) | -5.87% (inactive) | > 46 µM (inactive) | > 46 µM (inactive) | inactive | inactive | inactive | 6.38% (inactive) | 0.495 | 15.9 | inactive | inactive | inactive | inactive | inactive
3 | Cc1noc(C)c1-c1cncnc1N(C)Cc1ccco1 | > 11.4 µM (inactive) | 1.41% (inactive) | inactive | -7.22% (inactive) | -0.77% (inactive) | > 46 µM (inactive) | > 46 µM (inactive) | inactive | inactive | inactive | 4.24% (inactive) | 11.5 | 13.2 | inactive | inactive | inactive | inactive | inactive
4 | CN1CCN(c2ncc3nc(-c4cc(F)cc(F)c4)c(=O)n(C)c3n2)CC1 | > 11.4 µM (inactive) | 11.2% (inactive) | 5.01 µM (active) | 5.17% (inactive) | 12.7% (inactive) | > 9.22 µM (inactive) | > 46 µM (inactive) | inactive | – | – | 4.65% (inactive) | 14.2 | 19.8 | inactive | inactive | inactive | inactive | inactive
5 | CN(C)c1ncc2nc(-c3cc(F)cc(F)c3)c(=O)n(CCC#N)c2n1 | > 11.4 µM (inactive) | 4.37% (inactive) | inactive | 29.2% (inactive) | 2.22% (inactive) | > 9.22 µM (inactive) | > 46 µM (inactive) | inactive | inactive | inactive | 3.22% (inactive) | 19.6 | 21.3 | inactive | inactive | inactive | inactive | inactive
6 | CC(=O)NCCNc1ncnc2ccc(-c3cccc(NS(C)(=O)=O)c3)cc12 | > 11.4 µM (inactive) | 3.51% (inactive) | 15.8 µM (active) | 7.81% (inactive) | 6.44% (inactive) | > 46 µM (inactive) | > 46 µM (inactive) | inactive | inactive | inactive | 1.93% (inactive) | 24.3 | 24.6 | 12.6 µM (active) | 12.6 µM (active) | 8.91 µM (active) | inactive | inactive
7 | CNc1cc(-c2ccccc2C(F)(F)F)ncn1 | > 11.4 µM (inactive) | 4.62% (inactive) | 15.8 µM (active) | 1.13% (inactive) | 7.97% (inactive) | > 46 µM (inactive) | > 46 µM (inactive) | inactive | inactive | 15.8 µM (active) | 1.87% (inactive) | 21.4 | 21.2 | inactive | inactive | inactive | inactive | inactive
8 | Cc1cnc(CNc2ncnc3ccc(-c4ccoc4)cc23)cn1 | > 11.4 µM (inactive) | -14.2% (inactive) | 12.6 µM (active) | -6.73% (inactive) | -13.1% (inactive) | > 46 µM (inactive) | > 46 µM (inactive) | inactive | inactive | inactive | 0.59% (inactive) | 20.6 | 16.4 | 0.251 µM (active) | 0.224 µM (active) | 0.224 µM (active) | inactive | inactive
9 | COc1ccc(Oc2ncc3nc(C)c(=O)n(C[C@H]4CCCO4)c3n2)cc1 | > 11.4 µM (inactive) | -5.04% (inactive) | 12.6 µM (active) | 1.62% (inactive) | -14.8% (inactive) | > 9.22 µM (inactive) | > 46 µM (inactive) | inactive | inactive | inactive | -2.24% (inactive) | -3.75 | -4.08 | inactive | inactive | inactive | inactive | inactive
10 | CCNc1ncc2nc(-c3ccc(F)cc3)c(=O)n(CCOC)c2n1 | > 11.4 µM (inactive) | -5.66% (inactive) | 2 µM (active) | -3.34% (inactive) | 10.5% (inactive) | > 9.22 µM (inactive) | > 46 µM (inactive) | inactive | inactive | – | 6.73% (inactive) | 22.2 | 28.8 | inactive | inactive | inactive | inactive | inactive
11 | CN(C)c1ncc2nc(-c3ccc(F)cc3)c(=O)n(C)c2n1 | > 11.4 µM (inactive) | -9.27% (inactive) | 1.58 µM (active) | 2.27% (inactive) | -9.34% (inactive) | > 9.22 µM (inactive) | > 46 µM (inactive) | inactive | inactive | – | 8.24% (inactive) | 18.3 | 28.6 | inactive | inactive | inactive | inactive | inactive
